Measurements: PubChem BioAssay (NCI)
About 83,000 compounds went through this panel and 20% of them were active in at least one assay; those are over-represented in the sample as a whole.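 Assay: single dose, 48 h. Readout: percent growth (0 = no net growth; negative = cell death). Active: <10.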 The source made the active and inactive calls.

These molecules were tested on PC-3 prostate (assay: NCI-60 one-dose screen, 48 h (100 = growth as untreated, 0 = no growth, -100 = all killed)). Details: 10 µM unless noted.
`CCSc1oc(-c2ccccc2)nc1[P+](c1ccccc1)(c1ccccc1)c1ccccc1` was tested, and the growth was -1.59% (active). For `O=S(=O)(Nc1cc(F)cc(Cl)c1)c1ccc(-c2cnc(C3CC3)o2)cc1`, the growth was 32% (inactive). With `COc1cc2oc(-c3cccc(NC(=O)c4ccccc4)c3)cc(=O)c2c(OC)c1OC` the growth was 53.1% (inactive).

What follows are molecules tested on SK-MEL-5 melanoma in the same assay as above. Details: 10 µM unless noted.
For `O=C1Nc2ccccc2/C1=C/c1cccn1CCCCn1c2ccccc2c(=O)c2ccccc21`, the growth was 38.6% (inactive). `O=C1/C(=C/c2ccccc2Br)COc2ccc(O)cc21` was tested, and the growth was 94.6% (inactive). With `O=S(=O)(Nc1ccc(Cl)c(C(F)(F)F)c1)c1ccc(-c2cnc(C3CC3)o2)cc1` the growth was 18.6% (inactive). `Cc1cc(=O)oc2cc(OCc3nn4c(Nc5nc6ccccc6s5)c(-c5ccccc5)nc4s3)ccc12` was tested, and the growth was 99.2% (inactive). With `COC(=O)c1c(C)c2n(c1C)C(=O)C(c1ccccc1)=C2` the growth was 84.2% (inactive). With `C#CCOC(=O)/C=C/c1cn(-c2ccccc2)nc1-c1ccc(OC)cc1` the growth was 92% (inactive). With `Cc1c2cnccc2c(C)c2c1c1cc(C#N)ccc1n2C` the growth was -98.7% (active). In the case of `COC(=O)c1cc(N=C2NC(=O)/C(=C/C=C/c3ccccc3)S2)ccc1O`, the growth was 30.1% (inactive). `Cc1ccc2c(Cn3cc(CSc4nc5ccccc5o4)nn3)cc(=O)oc2c1` was tested, and the growth was 98.8% (inactive). `O=C(CSc1nnc(-c2cnccn2)n1-c1ccccc1)c1ccc(Cl)cc1` was tested, and the growth was 99.7% (inactive). With `NS(=O)(=O)c1ccccc1NC(=O)Nc1nc2ccccc2s1` the growth was 99.8% (inactive). With `CCOC(=O)C1=C(N)Oc2c(sc3c(F)cccc23)C1c1ccc(O)cc1` (stereo unspecified) the growth was 18% (inactive). With `COc1ccc(/C=C/C(=O)c2ccc(Nc3ccnc4cc(Cl)ccc34)cc2)cc1` the growth was 67.8% (inactive). With `Cc1cc(S(=O)(=O)/N=C(\N)n2nc(C)c(C)c2C)c(SCc2ccccc2)cc1Cl` the growth was 94.7% (inactive). For `COc1ccc(/C=C(\C#N)n2nnc3cc(Cl)ccc32)cc1`, the growth was -17.5% (active). With `CSc1nnc(-c2cc3c([nH]c4ccccc43)c(-c3cccc(O)c3)n2)n1-c1ccccc1` the growth was 19.9% (inactive). In the case of `O=C(O)c1ccc(-n2cc(/C=N/Nc3ccccc3)c(-c3ccc(F)cc3F)n2)cc1`, the growth was 58% (inactive). With `O=C(/C=C/c1cccc(Cl)c1)c1ccc(Nc2nc(Nc3ccc(F)cc3)nc(Nc3ccc(Cl)cc3)n2)cc1` the growth was 90.7% (inactive). `NC(=O)c1cccc(-n2ccc3cc(NC(=O)c4ccc(N5CCOCC5)c(C(F)(F)F)c4)ccc32)n1` was tested, and the growth was 49.7% (inactive). With `CCn1cc(C(=O)NNC(=S)Nc2ccc(C)cc2)c(=O)c2ccc(C)nc21` the growth was 101% (inactive). `O=C(O)c1cn(C2CC2)c2cc(N3CCN(C(=O)N(c4ccccc4)c4nc(-c5ccccc5)cs4)CC3)c(F)cc2c1=O` was tested, and the growth was -61.3% (active). With `Cc1cccc(/C=C/c2c(C(=O)/C=C/c3ccccc3)c(C)nc3ccccc23)c1` the growth was -58.1% (active). With `O=C(CSc1oc(-c2ccccc2)nc1S(=O)(=O)c1ccccc1)Nc1ccc(F)cc1` the growth was 78.8% (inactive). `O=C(/C=C/c1ccccc1)Nc1ncc(Cc2ccccc2Cl)s1` was tested, and the growth was 34.3% (inactive). In the case of `O=C(Nc1cccc(Cl)c1)Nc1cccc(Cn2c(=O)[nH]c3ccc(Oc4ncccn4)cc3c2=O)c1`, the growth was 25.5% (inactive). For `Cc1ccc2c(c1)=C/C(=C\c1cc(-c3ccccc3)oc1O)C(=O)N=2`, the growth was 105% (inactive). With `c1ccc(Cn2cc3c(c2)-c2oncc2CC3)cc1` the growth was 39.3% (inactive). `CCN(CC)c1ccc(\C=N/N=C(N)/C(N)=N\N=C/c2ccc(N(CC)CC)cc2)cc1` was tested, and the growth was 97.1% (inactive). `Nc1ncc(-c2ccc3ncnc(Nc4cccc(Cl)c4)c3c2)cn1` was tested, and the growth was 64.8% (inactive). `c1ccc([P+](c2ccccc2)(c2ccccc2)c2ccc3c4ccc([P+](c5ccccc5)(c5ccccc5)c5ccccc5)c5cccc(c6cccc2c63)c54)cc1` was tested, and the growth was -57.6% (active). For `Cc1ccc(NC(=O)Cn2cc(CN3CCN(c4ccnc5cc(Cl)ccc45)CC3)nn2)cc1`, the growth was 77.7% (inactive). For `COCCn1cc(-c2csc(-c3cn(C)c4ccc(Br)cc34)n2)c2cccnc21`, the growth was 71% (inactive). In the case of `C#CCOc1ccc2ncnc(Nc3ccc(NC(=O)C=C)cc3)c2c1`, the growth was 13.1% (inactive). In the case of `Cn1cc(-c2csc(-c3c[nH]c4ccc(Br)cc34)n2)c2ccnc(Cl)c21`, the growth was 71.7% (inactive). For `Nc1ncnc2c1c(-c1cccc(Cl)c1)nn2CC(=O)N1CCOCC1`, the growth was 101% (inactive). With `CCSc1oc(-c2ccccc2)nc1[P+](c1ccccc1)(c1ccccc1)c1ccccc1` the growth was -91.8% (active). In the case of `O=S(=O)(Nc1cc(F)cc(Cl)c1)c1ccc(-c2cnc(C3CC3)o2)cc1`, the growth was 19.9% (inactive). `COc1cc2oc(-c3cccc(NC(=O)c4ccccc4)c3)cc(=O)c2c(OC)c1OC` was tested, and the growth was 63.2% (inactive).
